Screening results (PubChem)
In the library only some 7.9% were active in any assay of this set; here they are far more common.
HCMV inh: blocks human cytomegalovirus replication; activity change, negative = inhibition, % at 57.5 µM; AID 1259415; HFF cells, HCMV-luciferase reporter, 72 h; active compounds read low; 4.5% of 410,000 active; in the data active = activity change below about -60%; inconclusive = no clear call, values can overlap the other calls; inactive = above about -39%
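Screen run at 2 compound doses on HFFs infected with reporter HCMV, MOI 1 PFU/cell. Luciferase activity from cell lysates at 72 h post infection gave inhibition relative to buffer-only and Salinomycin wells.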
HCV inh: HCV inhibition. Huh7.5.1 HCVcc-Cre infection, luciferase reporter, 44 h. Potency, µM (highest dose often 41.8 µM), for inactives: at the top dose activity change, negative = inhibition, usual class: inhibitors. 3.4% of 340,000 active; active = well fitted inhibition curve with a large enough effect; inconclusive = small, poorly fitted or top-dose-only effect, or another doubt; inactive = no such curve, though single readings can be large or run the other way; also: potency is read from the fitted curve at half-maximal effect
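Compounds are dispensed onto cells plated 4 h earlier at 1,000 per well, with HCVcc-Cre virus (about 0.5 moi) added next. Following 44 h of culture, luminescent signal is measured for 15 sec after 15 min with substrate at room temperature.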
FMDV inh: foot and mouth disease virus antiviral activity. FMDV antiviral cell-based qHTS. Potency, µM (doses to about 57.9 µM), inactives show at the highest dose activity change, negative = inhibition, actives largely listed as inhibitors. 1.2% of 410,000 active; calls by dose curve; tested in HEK293T cells; also: read-out not given here; potency is read from the fitted curve at half-maximal effect; nearly all actives have a fitted effect of over 45% in size
MARV entry inh: inhibitors of Marburg virus binding or cell entry. 1.8% of 300,000 active. AID 540276. Marburg virus pseudotyped entry inhibition, cell reporter. Potency, µM (top dose mostly 37.8 µM), inactives show at the highest dose activity change, negative = inhibition, usual class: inhibitors; calls by dose curve; tested in HEK293 cells; also: potency is read from the fitted curve at half-maximal effect
LASV entry inh: inhibitors of Lassa virus binding or cell entry. Lassa virus pseudotype entry inhibition, cell reporter. Potency, µM (doses to about 37.9 µM), for the others: at the top dose activity change, negative = inhibition, most hits filed as inhibitors. 1.2% of 300,000 active; calls by dose curve; tested in HEK293 cells; also: potency is read from the fitted curve at half-maximal effect; nearly all actives have a fitted effect of over 50% in size
Numbers without * were called inactive; ? = inconclusive; nt = no result given; ! = a repeat was not active; [ ] = another dose, or the depositor's remark. % is scaled to controls: 0 for no effect and ±100 for the full control effect.

SMILES	HCMV inh	HCV inh	FMDV inh	MARV entry inh	LASV entry inh
CCOc1ccc2[nH]c(=O)c(C(c3nnnn3C3CCCCC3)N3CCN(C)CC3)cc2c1 (centres undefined)	-28	-5%	6%	11%	-5%
CN(CCCC(=O)Nc1ccccc1F)S(=O)(=O)c1ccc(F)cc1	-61*	31%	-1%	8%	-8%
COc1ccccc1-c1oc2ccccc2c1C#CCO	-16	-2%	-9%	nt	nt
CCOc1ccc(CNC(=O)Cc2ccc(NC(=O)N3CCCCc4ccccc43)cc2)cc1OC	35	nt	-17%	nt	-18%[46.1 µM]
Cc1c(C)c2ccc(OCc3ccc(C(=O)O)o3)c(C)c2oc1=O	-101*	19%	18µM*	?	4.1µM*
Cc1cc(/C=C(\C#N)C(=O)Nc2ccc(F)cc2)c(C)n1-c1ccc(N2CCOCC2)c([N+](=O)[O-])c1	-79*	?	?	?	-34%
COc1ccccc1OCC(=O)Nc1nc(C)c(C)s1	-13	?	32%	?	13µM*
O=C(Nc1nnc(S(=O)(=O)N2CCCc3ccccc32)s1)c1ccc(Cl)cc1	-15	nt	0%	nt	8%[46.1 µM]
O=C(CSc1ncccn1)NNC(=O)c1ccccc1	11	4%	-3%	nt	nt
COc1ccccc1N1CCN(C2CCCN(C(=O)c3cccc(-c4ccco4)c3)C2)CC1 (centres undefined)	-6	?	0%	-6%	?
O=C(CSc1nc2ccc(Cl)cc2[nH]1)N1CCN(C(=O)c2ccco2)CC1	-65*	-15%	-13%	7%	7%
O=C(O)C1CCCN(S(=O)(=O)c2ccc(-c3ccc(=O)[nH]n3)s2)C1 (centres undefined)	-15	21%	-5%	?	23%[46.1 µM]
Cc1cccc(N2CCN(C(=O)c3ccc(N4CCCC4=O)cc3)CC2C)c1 (centres undefined)	-18	?	32µM*	?	?
COC1=C(OC)C(=O)C(Sc2ccc3ccccc3c2)=CC1=O	-81*	?	0%	?	?
COc1cc(/C=N/NC(=O)c2ccncc2)ccc1OC(=O)c1cccc(F)c1	16	17%	-9%	1%	-20%
COc1cc(Oc2nc(C(F)(F)F)nc3ccccc23)ccc1C=O	-1	10%	-28%	nt	nt
COC(=O)C1CCN(Cc2ccc3c(c2)CN(C(=O)c2cc(C4CC4)on2)CCO3)CC1	nt	nt	-15%	nt	nt
COc1ccc(-c2noc(CCC(=O)Nc3cc(OC)ccc3OC)n2)cc1	-10	?	-23%	?	-16%
O=C(Nc1ccc(Oc2ccccc2)cc1)C1CCN(S(=O)(=O)c2ccccc2)CC1	-82*	nt	?	3%[46.1 µM]	-1%[46.1 µM]
O=C(Nc1cccc(Cl)c1)Nc1ccc2nccnc2c1	-77*	?	8%	nt	nt
CCN(CC)c1cccc(OCC(=O)N2c3ccccc3CC2C)c1 (centres undefined)	-77*	?	-5%	nt	nt
Cc1ccc(S(=O)(=O)N2C[C@H]3[C@H]4C(=O)N(c5ccccc5)C(=O)[C@H]4C[C@H](OC(=O)Nc4cccs4)[C@@]3(O)C2)cc1	2	nt	-21%	nt	nt
CCc1cc2c(N3CCN(c4ccccc4)CC3)ncnc2s1	-70*	8.9µM*	25µM*	?	?
Cc1cccc(C)c1NC(=O)CN1CCC(Cc2ccccc2)CC1	-12	nt	-18%	nt	nt
COc1cccc2c1C1(CCCCC1)CC2NC(=O)C(F)(F)F (centres undefined)	nt	nt	nt	-15%[14.2 µM]	nt
SMILES	HCMV inh	HCV inh	FMDV inh	MARV entry inh	LASV entry inh
CC1(C(=O)Nc2ccc(F)cc2F)CCN1C(=O)Cc1ccccc1 (centres undefined)	-3	nt	-16%	nt	nt
Nc1cc(Cl)nc(N/N=C/c2c(O)ccc3ccccc23)n1	-71*	?	-9%	?	?
CN1C[C@@H](O)[C@@H](O)[C@@H](O)[C@@H]1CO	nt	nt	nt	22%	nt
CCCCOc1cccc(C(=O)N(Cc2cccs2)c2ccc(OC)cc2)c1	-60*	nt	-23%	?	-11%[46.1 µM]
COc1ccc(C(=O)Nc2ccc(S(=O)(=O)N3CCOCC3)cc2)cc1	-39	-22%	4%	10%	14%
Cc1csc2ncnc(NC3CCN(Cc4ccccc4)CC3)c12	?	1.8µM*	-22%	10µM*	-22%[46.1 µM]
CN(CCO)C(=O)c1cn(C2CCCN(Cc3ccc(C(F)(F)F)cc3)C2)nn1 (centres undefined)	nt	nt	-16%	nt	nt
Nc1ccc(Br)c[n+]1Cc1cccc2cccnc12	-20	-4%	-17%	10µM*	-17%[46.1 µM]
NNC(=O)c1[nH]c2ccc([N+](=O)[O-])cc2c1-c1ccccc1	-89*	?	-13%	nt	nt
